The structures appear in SMILES notation. Compounds without any hit were thinned out: in the full panel of roughly 79,000, 15% have a hit. A number with no mark means an inactive call. No stated cut-off is given here; in the data, active means growth inhibition above about 70%; inactive means the rest.

The experiment in a line: NCI Yeast Anticancer Drug Screen. Data for the mlh1 rad18 strain (AID 175). The following applies: S. cerevisiae mlh1 rad18 strain growth inhibition; at 50.0 µM; stronger effect = higher value. A digest of the protocol:
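Genetically defined yeast (DNA repair-deficient) exposed to compounds; growth inhibition determined relative to vehicle.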
For `COc1ccc(-n2cnc3[nH]ncc3c2=O)cc1`, the growth inhibition was -2.95%.
In the case of `Cc1cccc2c1CCC21OC(=O)c2c1ccc1ccccc21` (stereo not drawn) it was 15.1%; in that of `CC(=Nc1cccc2ccccc12)c1c(O)cc(C)oc1=O`, 14.1%.
Turning to `CC(=O)N1CN2C(=O)CCC2c2ccccc21` (stereo not drawn), the growth inhibition is -48.2%.
With `O=C(O)c1ccc(C(=O)c2ccc(Cl)cc2)cc1`, the growth inhibition was 34.6%.
In the case of `C=CCNC(=S)N1c2ccccc2NC(=O)CC1C` (stereo not drawn) it was -15.4%; in that of `CC(=O)Oc1ccc2c(=O)c(C(C)=O)coc2c1`, 14.7%.
For `CCOc1ccc(C2=C/C(=C/c3cccs3)C(=O)O2)cc1` the value was -5.9%.

Source of the values: PubChem BioAssay (NCI).
